From the supplement of paper PMC8387472
Several values for one entry are separate records, joined by “and”; a condition that tells them apart may be missing. Equal values may be shown once. Where a name gives a salt, the structure may show the parent alone. ± gives the standard deviation of the averaged measurements.

system: mESC LDLR-Dup GFP reporter (SpCas9 MH-deletion repair); experiment: fraction of GFP+ cells relative to DMSO control (fold change); higher = more MH-deletion repair to in-frame LDLR (or more editing); settings: 2 µM; 7 days post-transfection

Structure (SMILES)	fraction of GFP+ cells
NC(=O)c1ccccn1 [Picolinamide]	1.08 ± 0.046
CCOC(=O)Nc1ccc(NCc2ccc(F)cc2)nc1N [Flupirtine maleate]	0.989 ± 0.52
CC1=C(C(=O)Nc2cc3cn[nH]c3cc2F)C(c2ccc(C(F)(F)F)cc2)CC(=O)N1 (centres undefined)	1.27 ± 0.48
C[C@H](NC(=O)CCc1nc2ccccc2c(=O)[nH]1)c1ccccc1	0.781 ± 0.051
O=P(O)(O)C(O)(Cn1ccnc1)P(=O)(O)O [Zoledronic Acid Monohydrate]	1.07 ± 0.25
O=C(CCCCCCNC(=O)c1cnc(N(c2ccccc2)c2ccccc2Cl)nc1)NO [Citarinostat (ACY-241)]	0.902 ± 0.074
CN(C)CC(=O)Nc1ccc2[nH]c(=O)c3ccccc3c2c1	1.02 ± 0.06
Nc1ncn([C@@H]2O[C@H](CO)[C@@H](O)[C@H]2O)c(=O)n1 [Azacitidine]	1.1 ± 0.089
NC(=O)c1cc(F)cc2c1C(=O)N(C1CCN(C3CCC(F)(F)CC3)CC1)C2	0.792 ± 0.12
CS(=O)(=O)c1ccc(-c2nnc(/C=C/c3nnc(-c4ccc(C#N)cc4)o3)n2-c2ccccc2Cl)nc1	0.816 ± 0.089
O=c1cc(N2CCOCC2)oc2c1ccc1ccccc12	0.548 ± 0.39
Cn1cc(-c2cnn3c(N)c(Br)c([C@@H]4CCCNC4)nc23)cn1	0.689 ± 0.069
COc1ccc(CCNCc2ccc(OCc3ccc(Cl)nc3)c(OC)c2)cc1OC	1.56 ± 0.28
CC(C)OC(=O)C(C)(C)Oc1ccc(C(=O)c2ccc(Cl)cc2)cc1 [Fenofibrate]	1.96 ± 0.19
Cn1c(=O)cc(C(=O)Nc2ccc3c(c2)OCCO3)c2ccccc21	0.931 ± 0.27
CSc1ccc(C(=O)/C=C/c2cc(C)c(OC(C)(C)C(=O)O)c(C)c2)cc1 [Elafibranor]	1.63 ± 0.59
O=c1cc(-c2cccc3c2Sc2ccccc2S3)oc(N2CCOCC2)c1	0.661 ± 0.19
NC(=O)c1nc(F)cnc1O [Favipiravir (T-705)]	0.826 ± 0.25
O=C(O)C(Cc1ccccc1[N+](=O)[O-])=NNc1nc(-c2ccc(Cl)c(Cl)c2)cs1 (mixture of isomers)	1.15 ± 0.48
CC(NC(=O)c1ccccc1/N=C/c1c(O)ccc2ccccc12)c1ccccc1 (centres undefined) [Sirtinol]	1.45 ± 0.24

Structure (SMILES)	fraction of GFP+ cells
CC1=C(C(=O)Nc2ccc3[nH]ncc3c2)C(c2ccc(F)cc2)NC(=O)N1 (centres undefined)	1.53 ± 0.42
Oc1cccc(-c2nc(N3CCOCC3)c3oc4ncccc4c3n2)c1	0.542 ± 0.15
C=C1C(=O)O[C@H]2[C@H]1CC/C(C)=C/CC[C@@]1(C)O[C@@H]21 [(-)-Parthenolide]	0.606 ± 0.018
CCN1C(=O)CNc2ncc(-c3ccc(-c4nc[nH]n4)nc3C)nc21	0.696 ± 0.12
Cc1c(C)c2c(c(C)c1O)CCC(C)(COc1ccc(CC3SC(=O)NC3=O)cc1)O2 (centres undefined) [Troglitazone (CS-045)]	1.34 ± 0.24
CSc1nc2cc(Cl)c(Oc3cccc(Cl)c3Cl)cc2[nH]1 [Triclabendazole]	1.67 ± 0.26
CCc1ccc(/C=C2/SC(=S)NC2=O)cc1	0.853 ± 0.25
Cc1cnc(-c2ccccc2C(C)C)nc1NCc1ccc(-n2ccnn2)cc1	0.373 ± 0.22
O=C1CCc2c(ccc3ccccc23)O1 [Splitomicin]	0.636 ± 0.11
COc1cccc2c1c(O)c(C(=O)N(C)c1ccc(C(F)(F)F)cc1)c(=O)n2C [Tasquinimod]	0.837 ± 0.12
CC(=O)c1c(C)c2cnc(Nc3ccc(N4CCNCC4)cn3)nc2n(C2CCCC2)c1=O	1.36 and 0.964
O=C(O)[C@]1(Cc2cccc(Nc3nccs3)n2)CC[C@@H](Oc2cccc(Cl)c2F)CC1	1.82 ± 0.2
O=C(Nc1ccc(O)c(C(=O)O)c1)c1cccc(NC(=O)c2ccco2)c1	1.66 ± 0.41
CC(N)C12CC3CC(CC(C3)C1)C2 (centres undefined) [Rimantadine Hydrochloride]	0.701 ± 0.034
CN(N=O)C(=O)NC1C(O)OC(CO)C(O)C1O (centres undefined) [Streptozotocin (STZ)]	2.1 ± 0.29
Nc1nc(NC2CC2)cc(-c2cccc(Cl)c2Cl)n1	0.918 ± 0.2
NC(=O)C1CCCc2c1[nH]c1ccc(Cl)cc21 (centres undefined) [Selisistat (EX 527)]	1.18 ± 0.47
Nc1nc(=O)c2c([nH]1)NC[C@H](CNc1ccc(C(=O)N[C@@H](CCC(=O)O)C(=O)O)cc1)N2C=O [Calcium Levofolinate]	1.1 ± 0.47
Cc1cc([N+](=O)[O-])ccc1NS(=O)(=O)c1cc(Cl)ccc1Cl	1.64 ± 0.13
